Measurements taken from the supplement of paper PMC10849652.
The full data set covers some 8,800 targets. This sample favours those with a hit. About 0.5% of all pairs of compound and target were hits.

Tests used:
Assay in all cases: log2 fold change, soluble protein after heating vs DMSO (PISA); higher = thermal stabilisation; K562 lysate, 10 uM; active = over 0.2 and 3.5 SD of the protein, either way, in both replicates (recomputed)
erlotinib = compound: C#Cc1cccc(Nc2ncnc3cc(OCCOC)c(OCCOC)cc23)c1 [erlotinib]
Procedure, shortened: (§1)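 A 30 min treatment with 10 μM compound was applied to crude K562 extract at 1 mg/mL protein in PBS pH 7.4 with 1 mM MgCl2. Heating for 3 min spanned 48°C-58°C, after which aliquots were pooled, adjusted to 0.5% NP-40 at 4°C and spun at 21,000xg for 90 min. TMTpro 16plex LC-MS/MS of the supernatant, with channel sums equalised, gave values recorded as log-two fold change in thermal stability against solvent controls, from duplicates.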

[1] = compound: C/C(=N\NC(=O)C1=CC(=CC=C1)S(=O)(=O)N2CCOCC2)/C3=C(C=CC(=C3)Cl)O
Procedure, shortened: as §1

[2] = compound: C1=CC(=CC=C1C2=NC3=C(N2)C=C(C=C3)C(=O)N)OC4=CC=C(C=C4)Cl
Procedure, shortened: as §1

[3] = compound: C1=CC2=C(C=CC(=C2)/C=C\3/C(=O)NC(=NCC4=CC=CS4)S3)N=C1
Procedure, shortened: as §1

[4] = compound: C1=CC2=NC=CN=C2C=C1/C=C/3\C(=O)NC(=O)S3
Procedure, shortened: as §1

[5] = compound: C1=CC=C(C=C1)C2=NC(=C(N2)C3=CC=NC=C3)C4=CC(=C(C=C4)Cl)O
Procedure, shortened: as §1

[6] = compound: C1=CC=C2C(=C1)C3=NNC4=CC=CC(=C43)C2=O
Procedure, shortened: as §1

[7] = compound: C1CCN(C1)C(=O)NC2=CC=CC(=C2)NC3=NC=C(C(=N3)NCCC4=CN=CN4)Br
Procedure, shortened: as §1

[8] = compound: C1CN(CCC1(CC2=CC=C(C=C2)Cl)N)C3=NC=NC4=C3C=CN4
Procedure, shortened: as §1

IRAK-1-4 Inhibitor I = compound: C1COCCN1CCN2C3=CC=CC=C3N=C2NC(=O)C4=CC(=CC=C4)[N+](=O)[O-] [IRAK-1-4 Inhibitor I]
Procedure, shortened: as §1

Measured: log2 fold change

XAB2 (UniProt Q9HCS7)
inactive: erlotinib 0.049 | [1] -0.088 | [2] -0.012 | [3] 0.076 | [4] 0.093 | [5] 0.012 | [6] -0.041 | [7] 0.071 | [8] -0.014 | IRAK-1-4 Inhibitor I 0.004

VPS11 (UniProt Q9H270)
UniProt Q9H270, sequence (Q9H270 whole entry, looked up): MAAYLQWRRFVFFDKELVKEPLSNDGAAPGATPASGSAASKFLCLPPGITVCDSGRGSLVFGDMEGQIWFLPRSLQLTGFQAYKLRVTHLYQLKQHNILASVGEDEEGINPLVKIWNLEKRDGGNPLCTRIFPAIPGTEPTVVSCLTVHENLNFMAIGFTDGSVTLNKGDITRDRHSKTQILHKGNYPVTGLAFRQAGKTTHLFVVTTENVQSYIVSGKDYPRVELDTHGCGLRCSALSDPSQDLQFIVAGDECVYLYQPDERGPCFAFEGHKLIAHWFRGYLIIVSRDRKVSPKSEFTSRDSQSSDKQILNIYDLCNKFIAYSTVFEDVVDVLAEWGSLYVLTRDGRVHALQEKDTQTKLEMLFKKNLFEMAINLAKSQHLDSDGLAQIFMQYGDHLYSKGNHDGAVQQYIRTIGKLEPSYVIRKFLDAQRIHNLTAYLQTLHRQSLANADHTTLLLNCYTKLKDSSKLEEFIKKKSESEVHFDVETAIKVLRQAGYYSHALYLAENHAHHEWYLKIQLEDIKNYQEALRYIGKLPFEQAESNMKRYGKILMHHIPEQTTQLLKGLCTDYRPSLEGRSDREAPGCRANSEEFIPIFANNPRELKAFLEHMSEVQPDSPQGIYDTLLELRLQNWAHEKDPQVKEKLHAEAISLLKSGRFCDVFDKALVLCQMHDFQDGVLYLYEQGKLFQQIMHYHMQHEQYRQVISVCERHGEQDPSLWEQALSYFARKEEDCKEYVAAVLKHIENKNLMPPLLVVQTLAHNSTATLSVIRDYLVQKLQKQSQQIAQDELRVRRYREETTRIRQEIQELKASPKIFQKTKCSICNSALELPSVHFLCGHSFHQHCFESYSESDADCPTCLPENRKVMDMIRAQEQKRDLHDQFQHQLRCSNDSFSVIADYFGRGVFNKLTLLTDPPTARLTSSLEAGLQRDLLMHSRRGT
inactive: erlotinib 0.049 | [1] -0.037 | [2] 0.014 | [3] 0.034 | [4] 0.014 | [5] 0.011 | [6] -0.053 | [7] 0.003 | [8] -0.002 | IRAK-1-4 Inhibitor I -0.031

WDR3 (UniProt Q9UNX4)
inactive: erlotinib -0.036 | [1] -0.013 | [2] -0.044 | [3] -0.012 | [4] 0.027 | [5] -0.015 | [6] 0.026 | [7] 0.007 | [8] -0.04 | IRAK-1-4 Inhibitor I -0.02

YEATS4 (UniProt O95619)
inactive: erlotinib -0.017 | [1] -0.018 | [2] -0.018 | [3] 0.045 | [4] -0.079 | [5] -0.013 | [6] -0.027 | [7] 0.007 | [8] 0.034 | IRAK-1-4 Inhibitor I 0.002

ZC3H13 (UniProt Q5T200)
UniProt Q5T200, sequence (Q5T200 whole entry, looked up): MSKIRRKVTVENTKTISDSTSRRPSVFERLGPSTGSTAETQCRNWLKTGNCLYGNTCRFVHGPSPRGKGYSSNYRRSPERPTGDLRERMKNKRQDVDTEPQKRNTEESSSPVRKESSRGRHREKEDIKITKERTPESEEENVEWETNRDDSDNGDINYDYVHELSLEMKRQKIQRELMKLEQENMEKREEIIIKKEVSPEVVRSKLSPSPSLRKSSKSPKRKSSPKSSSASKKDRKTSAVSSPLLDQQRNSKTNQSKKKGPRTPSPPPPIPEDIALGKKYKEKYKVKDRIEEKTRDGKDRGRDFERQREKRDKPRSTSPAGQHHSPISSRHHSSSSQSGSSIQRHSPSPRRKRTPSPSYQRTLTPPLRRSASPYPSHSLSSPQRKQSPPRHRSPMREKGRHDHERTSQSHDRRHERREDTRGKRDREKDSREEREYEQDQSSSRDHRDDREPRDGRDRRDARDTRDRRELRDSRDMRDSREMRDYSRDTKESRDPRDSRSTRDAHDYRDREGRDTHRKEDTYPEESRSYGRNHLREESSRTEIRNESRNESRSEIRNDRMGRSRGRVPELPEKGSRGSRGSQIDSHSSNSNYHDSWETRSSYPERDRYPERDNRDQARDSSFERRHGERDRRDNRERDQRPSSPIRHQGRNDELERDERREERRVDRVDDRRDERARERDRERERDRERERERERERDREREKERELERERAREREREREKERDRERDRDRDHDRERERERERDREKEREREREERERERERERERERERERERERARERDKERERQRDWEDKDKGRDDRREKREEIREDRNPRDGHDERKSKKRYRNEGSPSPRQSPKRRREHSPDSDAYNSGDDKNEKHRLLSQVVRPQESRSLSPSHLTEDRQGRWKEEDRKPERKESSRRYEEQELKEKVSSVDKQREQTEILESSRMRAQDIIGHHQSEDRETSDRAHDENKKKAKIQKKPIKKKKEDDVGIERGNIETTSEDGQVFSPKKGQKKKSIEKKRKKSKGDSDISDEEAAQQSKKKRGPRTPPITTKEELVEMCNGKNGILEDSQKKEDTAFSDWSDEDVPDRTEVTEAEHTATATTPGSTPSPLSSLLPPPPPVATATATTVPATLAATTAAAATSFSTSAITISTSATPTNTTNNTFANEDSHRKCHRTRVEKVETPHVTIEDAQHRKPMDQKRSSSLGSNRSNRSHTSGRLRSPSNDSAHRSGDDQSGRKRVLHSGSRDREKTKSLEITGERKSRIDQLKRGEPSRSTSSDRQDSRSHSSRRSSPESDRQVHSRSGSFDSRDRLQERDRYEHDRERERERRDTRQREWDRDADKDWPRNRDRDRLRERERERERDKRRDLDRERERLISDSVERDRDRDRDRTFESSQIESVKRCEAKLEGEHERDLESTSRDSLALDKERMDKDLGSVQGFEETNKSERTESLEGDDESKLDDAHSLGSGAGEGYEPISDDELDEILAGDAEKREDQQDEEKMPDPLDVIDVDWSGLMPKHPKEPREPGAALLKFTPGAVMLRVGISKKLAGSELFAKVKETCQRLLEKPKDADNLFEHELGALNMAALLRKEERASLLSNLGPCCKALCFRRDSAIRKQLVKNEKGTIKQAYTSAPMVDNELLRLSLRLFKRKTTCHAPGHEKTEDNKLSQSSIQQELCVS
inactive: erlotinib 0.081 | [1] 0.003 | [2] 0.034 | [3] -0.027 | [4] -0.071 | [5] 0.075 | [6] -0.045 | [7] -0.016 | [8] -0.043 | IRAK-1-4 Inhibitor I 0.007

WDCP (UniProt Q9H6R7)
UniProt Q9H6R7, sequence (Q9H6R7 whole entry, looked up): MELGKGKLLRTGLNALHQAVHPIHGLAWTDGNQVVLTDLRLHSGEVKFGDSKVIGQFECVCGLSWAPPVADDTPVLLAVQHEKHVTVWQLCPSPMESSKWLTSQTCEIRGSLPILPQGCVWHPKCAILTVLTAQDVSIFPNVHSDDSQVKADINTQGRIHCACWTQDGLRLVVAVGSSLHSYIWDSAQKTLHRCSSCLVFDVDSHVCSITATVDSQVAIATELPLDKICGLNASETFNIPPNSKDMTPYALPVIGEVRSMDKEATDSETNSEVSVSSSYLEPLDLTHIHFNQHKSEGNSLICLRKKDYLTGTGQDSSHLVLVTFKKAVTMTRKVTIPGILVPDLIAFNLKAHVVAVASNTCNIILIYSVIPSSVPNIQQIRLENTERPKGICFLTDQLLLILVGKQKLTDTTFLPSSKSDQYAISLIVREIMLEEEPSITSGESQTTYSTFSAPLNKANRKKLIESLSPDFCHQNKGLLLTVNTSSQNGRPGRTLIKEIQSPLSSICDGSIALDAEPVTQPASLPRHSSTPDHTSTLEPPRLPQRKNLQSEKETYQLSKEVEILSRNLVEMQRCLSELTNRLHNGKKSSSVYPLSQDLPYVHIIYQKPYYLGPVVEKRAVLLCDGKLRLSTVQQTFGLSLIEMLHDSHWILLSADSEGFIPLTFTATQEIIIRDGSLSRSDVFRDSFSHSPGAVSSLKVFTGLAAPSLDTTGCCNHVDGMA
inactive: erlotinib -0.06 | [1] 0.091 | [2] 0.079 | [3] 0.018 | [4] 0.024 | [5] 0 | [6] -0.011 | [7] -0.022 | [8] 0.002 | IRAK-1-4 Inhibitor I 0.024

ZMYM1 (UniProt Q5SVZ6)
inactive: erlotinib -0.041 | [1] -0.027 | [2] -0.002 | [3] 0.021 | [4] 0.007 | [5] -0.036 | [6] 0.041 | [7] 0.043 | [8] 0.025 | IRAK-1-4 Inhibitor I -0.008

VPS28 (UniProt Q9UK41)
inactive: erlotinib 0.707 | [1] -0.039 | [2] 0.004 | [3] -0.005 | [4] 0.041 | [5] 0.028 | [6] -0.036 | [7] -0.006 | [8] -0.018 | IRAK-1-4 Inhibitor I -0.036

YTHDF3 (UniProt Q7Z739)
UniProt Q7Z739, sequence (Q7Z739 whole entry, looked up): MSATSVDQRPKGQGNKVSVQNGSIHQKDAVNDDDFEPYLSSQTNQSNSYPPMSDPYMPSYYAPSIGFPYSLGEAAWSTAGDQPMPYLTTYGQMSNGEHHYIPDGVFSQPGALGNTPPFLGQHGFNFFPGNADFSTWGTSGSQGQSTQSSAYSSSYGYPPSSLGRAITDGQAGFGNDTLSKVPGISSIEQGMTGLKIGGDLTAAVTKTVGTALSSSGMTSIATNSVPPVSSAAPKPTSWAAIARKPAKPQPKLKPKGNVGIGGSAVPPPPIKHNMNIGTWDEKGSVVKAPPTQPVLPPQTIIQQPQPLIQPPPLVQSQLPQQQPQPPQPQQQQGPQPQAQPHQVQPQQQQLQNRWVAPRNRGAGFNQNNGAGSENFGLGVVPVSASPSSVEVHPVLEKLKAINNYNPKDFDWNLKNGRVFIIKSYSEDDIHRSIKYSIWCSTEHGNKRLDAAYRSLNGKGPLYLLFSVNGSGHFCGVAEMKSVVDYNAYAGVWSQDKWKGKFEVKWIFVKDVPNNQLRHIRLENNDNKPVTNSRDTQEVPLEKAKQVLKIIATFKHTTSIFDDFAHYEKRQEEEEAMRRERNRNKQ
inactive: erlotinib -0.009 | [1] -0.003 | [2] -0.035 | [3] -0.029 | [4] 0.089 | [5] -0.183 | [6] 0.003 | [7] -0.04 | [8] 0.036 | IRAK-1-4 Inhibitor I 0.12

VTN (UniProt P04004)
inactive: erlotinib -0.065 | [1] -0.006 | [2] 0.003 | [3] -0.033 | [4] 0.107 | [5] -0.096 | [6] -0.129 | [7] -0.065 | [8] -0.042 | IRAK-1-4 Inhibitor I 0.043

XPO6 (UniProt Q96QU8)
UniProt Q96QU8, sequence (Q96QU8 whole entry, looked up): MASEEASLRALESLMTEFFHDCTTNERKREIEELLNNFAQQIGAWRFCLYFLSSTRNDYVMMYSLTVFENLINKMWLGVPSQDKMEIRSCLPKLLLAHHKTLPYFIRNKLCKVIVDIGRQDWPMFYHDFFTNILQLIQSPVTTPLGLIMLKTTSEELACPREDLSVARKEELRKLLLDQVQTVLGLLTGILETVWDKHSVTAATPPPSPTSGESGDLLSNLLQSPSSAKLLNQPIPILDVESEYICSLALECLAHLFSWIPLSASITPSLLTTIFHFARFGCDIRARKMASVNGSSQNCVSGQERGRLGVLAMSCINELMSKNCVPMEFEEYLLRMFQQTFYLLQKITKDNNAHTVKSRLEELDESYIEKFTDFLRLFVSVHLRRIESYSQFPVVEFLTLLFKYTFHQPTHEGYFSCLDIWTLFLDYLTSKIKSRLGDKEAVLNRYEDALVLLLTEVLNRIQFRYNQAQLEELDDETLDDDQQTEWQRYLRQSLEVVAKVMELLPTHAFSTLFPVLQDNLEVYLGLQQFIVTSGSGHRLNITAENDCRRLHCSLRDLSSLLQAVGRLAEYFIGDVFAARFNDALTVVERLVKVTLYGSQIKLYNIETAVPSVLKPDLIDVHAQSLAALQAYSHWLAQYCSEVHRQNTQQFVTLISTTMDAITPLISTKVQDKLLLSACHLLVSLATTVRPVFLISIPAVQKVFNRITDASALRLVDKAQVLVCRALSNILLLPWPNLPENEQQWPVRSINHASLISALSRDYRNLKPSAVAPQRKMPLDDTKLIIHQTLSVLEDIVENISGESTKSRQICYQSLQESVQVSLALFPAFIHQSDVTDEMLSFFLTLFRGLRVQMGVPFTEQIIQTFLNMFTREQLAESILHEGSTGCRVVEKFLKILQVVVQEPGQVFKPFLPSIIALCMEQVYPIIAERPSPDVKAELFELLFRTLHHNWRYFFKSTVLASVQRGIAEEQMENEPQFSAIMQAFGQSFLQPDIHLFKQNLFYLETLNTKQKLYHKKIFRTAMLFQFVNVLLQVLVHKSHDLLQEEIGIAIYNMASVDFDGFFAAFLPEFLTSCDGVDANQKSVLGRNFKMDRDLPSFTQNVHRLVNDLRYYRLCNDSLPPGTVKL
inactive: erlotinib 0.091 | [1] -0.024 | [2] -0.028 | [3] 0.031 | [4] -0.012 | [5] -0.003 | [6] -0.072 | [7] -0.007 | [8] -0.028 | IRAK-1-4 Inhibitor I 0.003

WEE1 (UniProt P30291)
inactive: erlotinib 0.079 | [1] -0.014 | [2] -0.091 | [3] -0.051 | [4] 0.019 | [5] 0.01 | [6] -0.006 | [7] -0.07 | [8] 0.021 | IRAK-1-4 Inhibitor I 0.056

VHL (UniProt P40337)
inactive: erlotinib 0.088 | [1] 0.034 | [2] -0.016 | [3] 0.059 | [4] 0.032 | [5] -0.09 | [6] -0.003 | [7] -0.007 | [8] -0.107 | IRAK-1-4 Inhibitor I 0.02

WRN (UniProt Q14191)
inactive: erlotinib -0.003 | [1] -0.048 | [2] 0.005 | [3] 0.006 | [4] 0.057 | [5] 0.011 | [6] -0.077 | [7] 0.02 | [8] -0.012 | IRAK-1-4 Inhibitor I -0.013

VPS18 (UniProt Q9P253)
inactive: erlotinib 0.018 | [1] 0.056 | [2] -0.032 | [3] -0.021 | [4] -0.016 | [5] 0.051 | [6] -0.076 | [7] -0.017 | [8] 0.053 | IRAK-1-4 Inhibitor I -0.034
